# Results filed as inconclusive are left out. Where a call stands in place of a potency, no number is given. Active and inactive are the calls of the source. Calls follow the shape of the dose curve; as a rule, active = well fitted inhibition curve with a large enough effect in the repeat runs; inconclusive = weak or mixed curves; inactive = flat fitted curve, though single readings scatter. Positions of bridges follow the written chain, without caps; N, C: chain ends. Non-standard residues stand in square brackets, D forms with d. Residues, ends and D or L forms follow the SMILES beside them. hArg = N=C(N)NCCCC[C@H](N)C(=O)O; Mpa = O=C(O)CCS
# Experiment: qHTS assay to identify small molecule HDAC inhibitors (AID 1259364); also: nearly all actives have a fitted effect of over 45% in size; as to activity change, negative = inhibition: top concentration of the series differs between compounds
# Conditions: HCT-116 HDAC-Glo I/II luminescence, 2 h; series mostly up to 92.4 µM
# Source text: U.S. Tox21 Program National Center for Advancing Translational Sciences [NCATS] NIH Chemical Genomics Center [NCGC] U.S. Environmental Protection Agency [EPA] National Institutes of Environmental Health Sciences [NIEHS] National Toxicology Program [NTP] U.S. Food and Drug Administration [FDA] Tox21 Assay Overview: Histone deacetylases (HDACs) are a group of epigenetic enzymes that regulate gene expression by histone deacetylation. HDACs are capable of introducing epigenetic modifications and such aberrations contribute to the onset and progression of several human diseases, thus making HDACs a popular therapeutic target. For identifying endogenous class I/II HDAC inhibitors a homogenous, luminogenic HDAC I/II cell based assay was used to measure the relative activity of class I and II HDACs from cells. Wild type HCT-116 cells were used to screen Tox21 libraries for identifying class I/II HDAC inhibitors.
# Tox21 Assay Protocol Summary: HCT-116 cells were dispensed at 1,500 per well in 5uL of culture medium into white solid bottom 1536-well plates (Greiner Bio-One, Monroe, NC) using a Multidrop Combi (Thermo Scientific, Waltham, MA) dispenser. The assay plates were incubated at 37 C and 5% CO2 for an overnight, and then 23nL of compounds dissolved in DMSO and positive control were transferred using a Pintool station (Wako, San Diego, CA). The assay plates were incubated at 37C and 5% CO2 for 2hr. After compound treatment, 4uL of HDAC-Glo reagent (Promega Corporation, Madison, WI) was added to each well of the assay plates using Flying Reagent Dispenser (FRD, Aurora Discovery, San Diego, CA) and incubated the assay plates at room temperature for 30min. The luminescence signal was quantified using a ViewLux plate reader (Perkin Elmer, Shelton, CT).
# Potency is read from the fitted curve at half-maximal effect.
Compound,Potency,"activity change, negative = inhibition"
CCNC(=O)NCc1cccc(Cl)c1,inactive,
CC(N)CCCC(C)(C)O (stereo not given),inactive,
CCCCCC/C=C/C(=O)OC,inactive,
COc1ccc(CCO)cc1,inactive,
CCC(=O)c1c(O)cc(O)cc1O,inactive,
CCCC(=O)OC/C=C(\C)CCC=C(C)C,inactive,
C=CCCCCCCCC,inactive,
CC(C)C[C@@H]1[C@H](c2ccccc2)OC(=O)N1CCCN1CCCCCC1,inactive,
O=C(O)CONC(=O)c1ccccc1,inactive,
C=CCCCC,inactive,
Cc1c(N)cccc1Cl,inactive,
COS(=O)(=O)O,inactive,
c1ccc2c(CC3=NCCN3)cccc2c1,inactive,
CCn1cc(C(=O)O)c(=O)c2cnc(N3CCCC3)nc21,,0.504% [at 8.39 µM] (inactive)
Cc1ccc2c(c1)C(=O)c1ccccc1C2=O,1.21 µM (active),
Cc1cccc(Cl)c1,inactive,
O/N=C/C=N/O,inactive,
NC(=O)[C@@H]1CSSCCC(=O)N[C@@H](CCCCN=C(N)N)C(=O)NCC(=O)N[C@@H](CC(=O)O)C(=O)N[C@@H](Cc2c[nH]c3ccccc23)C(=O)N2CCC[C@H]2C(=O)N1 ([Mpa][hArg]GDWPC-NH2; disulfide 1-7),inactive,
CC1(C)Cc2cccc(N)c2O1,inactive,
CC(C)C1OCCN1CCOC(=O)NCCCCCCNC(=O)OCCN1CCOC1C(C)C (stereo not given),inactive,

Compound,Potency,"activity change, negative = inhibition"
CC(=O)CC(=O)Nc1ccc(C)cc1C,inactive,
O=C[O][Al]([O]C=O)[O]C=O,inactive,
CCO[Si](CC)(OCC)OCC,inactive,
CC(=O)CC(=O)OC(C)(C)C,inactive,
Cc1ccc(C)c([N+](=O)[O-])c1,inactive,
N#CCC(=O)NN,inactive,
COC(=O)/C=C\C(=O)O,inactive,
CC1=C(O)C(=O)C(C)O1 (stereo not given),inactive,
CC(CO)(CO)CO,inactive,
CN(C)CC/C=C1/c2ccccc2COc2ccc(CC(=O)O)cc21,inactive,
CC/C(C)=N\O[Si](C)(O/N=C(\C)CC)O/N=C(\C)CC,inactive,
CC(C)OC(=O)CCC(=O)OC(C)C,inactive,
ONc1ccccc1,27 µM (active),
Fc1ccccc1,inactive,
C=C(C)C1CC=C(C)C(=O)C1 (stereo not given),inactive,
CN(C)C(C)(C)CO,inactive,
C/C(CC(C)C)=N\O,inactive,
COC(=O)c1cc(Cl)cc(Cl)c1,inactive,
C=CC(=O)CCCCC,inactive,
C=C(C)c1cccc(C(C)(C)N=C=O)c1,inactive,
